Source: PubChem BioAssay
Rows were chosen to be rich in hits. Some 6% of all compounds tested hit in one or more screens of this group.
D1 PAM: enhances dopamine response at the human D1 receptor; P21728; HEK293 TREx D1 cells, calcium flux, dopamine EC20 potentiation; potentiation, % at 10 µM; 360,000 tested, 0.036% active; AID 504651; in the data active = potentiation above about 30%; also: 0% is about no effect
DRD3 antagonist: antagonists of human D3 dopamine receptor | P35462 | D3R cells, DiscoveRx beta-arrestin luminescence, antagonist mode; hits give low values | max response, negative = inhibition, % | 360,000 tested, 2.5% active | AID 652054; in the data active = max response below about -50%; also: % is scaled to controls: 0 for no effect and ±100 for the full control effect
Target sequence (P35462 whole entry, looked up): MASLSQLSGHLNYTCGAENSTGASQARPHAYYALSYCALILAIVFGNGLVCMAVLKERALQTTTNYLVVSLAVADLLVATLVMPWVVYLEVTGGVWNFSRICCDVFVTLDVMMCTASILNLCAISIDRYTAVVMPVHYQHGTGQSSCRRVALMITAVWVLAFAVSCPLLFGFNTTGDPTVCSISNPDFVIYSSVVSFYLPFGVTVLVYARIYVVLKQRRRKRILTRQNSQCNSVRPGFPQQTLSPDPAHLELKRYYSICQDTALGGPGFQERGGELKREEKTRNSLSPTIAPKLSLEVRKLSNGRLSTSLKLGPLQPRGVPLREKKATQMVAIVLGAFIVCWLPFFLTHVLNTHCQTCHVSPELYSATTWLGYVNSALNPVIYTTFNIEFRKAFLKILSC
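Cells plated overnight at 1500 cells/well, then exposed to library compounds with dopamine controls for 90 minutes at 37 degrees C. DiscoveRx reagent added for 30–60 minutes at room temperature; luminescence read, quantitative HTS format.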
D1 antag: antagonists of human D1 dopamine receptor; activity change, negative = inhibition, % at 10 µM; HEK293 TREx D1 cells, calcium flux, dopamine EC80; hits give low values; 360,000 tested, 3.2% active; P21728; in the data active = activity change below about -30%; also: % is scaled to controls: 0 for no effect and ±100 for the full control effect
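Inducible Hek293 Trex D1 cells (tetracycline, overnight, 30 C). Calcium dye 30–90 min RT. Antagonist mode: EC80 dopamine added after 180 s compound read.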
D1 agonist: human D1 receptor agonism; P21728; HEK293 T-REx D1 cells, calcium flux, agonist mode; activation, % at 2 µM; 360,000 tested, 1% active; AID 504660; in the data active = activation above about 30%; also: 0% is about no effect
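Tetracycline-induced HEK293 TREx D1 cells, force-coupled to calcium signalling, were dye-loaded with a no-wash calcium kit. Compound was pin-added after a 10 s baseline. Fluorescence was read kinetically at 1 cycle/s for 180 s, with calcium rises flagged as agonism.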
D3 ag: D3 dopamine receptor (human) agonism | P35462 | 410,000 tested, 0.58% active | max activation, % | D3R DiscoveRx beta-arrestin cells, luminescence, 90 min; in the data active = max activation above about 30%; also: 0% is about no effect
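Cells at 1500/well, incubated overnight, then treated with pinned compounds (dopamine as control) for 90 min at 37 degrees C. DiscoveRx reagent added for 30 - 60 minutes at room temperature; luminescence read.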
* marks the source's active call; other numbers are inactive results; ? = inconclusive; nt = no result shown.

SMILES	D1 PAM	DRD3 antagonist	D1 antag	D1 agonist	D3 ag
CC(=O)N1CCCc2cc(S(=O)(=O)N3CCC(C(=O)N(Cc4ccccc4)C(C)C)CC3)ccc21	-6	nt	13	0	2
CCNC(=O)C1(C)CCCN(C(=O)c2sc(-c3ccccc3)nc2C)C1 (stereo unspecified)	nt	-23	nt	nt	-6
Cc1nc(N2CCCC2)c2nnn(Cc3ccccc3Cl)c2n1	1	-23	3	1	24
Cn1c(CN2CCCCC2)c(C#N)c2ccccc21	-5	-78*	7	6	-65
N#Cc1cc([N+](=O)[O-])c(-n2nnc3ccccc32)c([N+](=O)[O-])c1	1	-58*	-1	1	-2
C#CC(=O)N(c1ccc(OC)cc1OC)C(C(=O)NC1CCCC1)c1cccs1 (stereo unspecified)	-5	-51*	-2	1	-7
O=C1CCCN1c1ncc(S(=O)(=O)c2ccc([N+](=O)[O-])cc2)s1	-4	3	-47*	13	7
CSc1ccc(OC2(C)CCN(Cc3ccc(OC(C)C)cc3)C2)cc1 (stereo unspecified)	nt	?	nt	nt	-7
CCOc1ccc(CSC2=NCCN2)cc1Cl	-9	-25	-35*	14	-7
Cc1ccc(CNC(=O)c2ccc(N3CCCC3)c(NC(=O)Nc3ccc(F)c(Cl)c3)c2)cc1	0	nt	8	0	7
CC1CCCN(C(=O)Cn2c(=O)oc3cc(S(=O)(=O)N4CCCCC4)ccc32)C1 (stereo unspecified)	4	-2	27	1	0
NCC/C=C1/c2ccccc2CSc2ccccc21	-5	?	-5	21	-1
CCc1ccc(-c2ccc3nnc(SC)n3n2)cc1	-5	-9	4	4	4
CCc1ccc(S(=O)(=O)c2nnn3c2nc(Nc2ccc(F)cc2)c2cc(Cl)ccc23)cc1	-3	nt	6	3	3
CCOC(=O)N1CCN(C(=O)CCS(=O)(=O)c2cc3c(cc2Cl)NC(=O)CO3)CC1	-11	-10	21	4	2
Cc1cc[n+](C(C)C(=O)c2ccc(Cl)cc2)cc1 (stereo unspecified)	-1	?	-5	0	-13
Cc1cccc(C)c1NC(=O)C(C1CC1)n1c(-c2ccc(-c3ccccc3)cc2)nc2ccccc21 (stereo unspecified)	nt	6	nt	nt	-7
O=C1/C(=C\c2ccco2)SC(=S)N1C1CCCCC1	34*	nt	23	2	nt
CC(C)c1nnc(NC(=O)CCC(=O)N2CCN(Cc3ccccc3)CC2)s1	-5	8	11	2	-1
COc1cccc(NC(=S)N/N=C2/CCCCc3ccccc32)c1	-1	-60*	-2	4	-16
CCC(=O)N1CCc2cc(S(=O)(=O)NCCC(=O)N3CCN(c4cccc(C)c4)C(C)C3)ccc21 (stereo unspecified)	-7	18	-40*	11	1
Cc1cccc(-c2nc3c4ccccc4nc(N4CCN(c5ccccc5F)CC4)n3n2)c1	-7	nt	-12	1	4
CCCCNC(=O)Nc1ccnn1C1CCCCC1	14	-76*	-7	0	-7
CC(C)C1=NN2C(=N)CC(=O)N=C2S1	0	-63*	-2	2	5
CC(C)c1c(C(=O)N/N=C/c2ccoc2)nnn1-c1nonc1N	6	1	5	16	1
CCCOC(=O)c1ccc(NC(=O)c2ccc(Br)o2)cc1	-6	5	-32*	8	2
CN1C(=O)c2ccccc2Sc2ccc(NC(=O)c3ccc(C#N)cc3)cc21	-4	nt	-10	21	-1
COc1ccccc1NC(=O)CSc1nc2n[nH]c(C)c2c(=N)n1-c1ccccc1Cl	0	55	-5	2	1
Cc1ccc(C(=O)NCCC(=O)N2CCOCC2)cc1	-5	-14	-37*	1	-1
